# Tests used:
# Assay in all cases: DAPPL (digital affinity profiling via proximity ligation, sequencing); 10 mM Tris-HCl pH 7.5, 50 mM NaCl, 1 mM DTT, 4% glycerol, room temperature, 30 min; GST-TFs on glutathione beads, 16-mer random dsDNA library, 0.1% formaldehyde crosslink after washing; high values mean tight binding
# FLI1 = target: T1, FLI1 (Homo sapiens, UniProt Q01543 1-452); settings: protein: recombinant; tags: N-terminal GST; dsDNA, one strand shown
# T1 sequence: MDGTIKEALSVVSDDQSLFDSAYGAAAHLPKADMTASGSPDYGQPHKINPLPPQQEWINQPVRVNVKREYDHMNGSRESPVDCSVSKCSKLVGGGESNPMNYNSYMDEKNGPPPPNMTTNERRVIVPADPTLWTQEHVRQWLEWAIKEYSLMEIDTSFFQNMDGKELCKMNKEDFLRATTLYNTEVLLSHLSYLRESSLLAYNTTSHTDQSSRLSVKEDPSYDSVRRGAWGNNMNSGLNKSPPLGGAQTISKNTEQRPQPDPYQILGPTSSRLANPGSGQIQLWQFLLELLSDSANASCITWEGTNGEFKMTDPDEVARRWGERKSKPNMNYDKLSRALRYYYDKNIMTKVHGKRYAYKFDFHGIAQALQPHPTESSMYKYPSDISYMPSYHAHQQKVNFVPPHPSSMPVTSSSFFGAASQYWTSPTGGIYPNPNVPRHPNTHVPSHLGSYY
# How it was run: (§1)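 Pools of DNA-barcoded human transcription factors, expressed in yeast as GST fusions on glutathione beads and combined with a tag-only sample, were incubated with 200 nmole of a 16-mer random double-stranded DNA library. Incubation took 30 min at room temperature in Tris/NaCl/DTT/glycerol buffer and was followed by washing, 0.1% formaldehyde crosslinking, proximity ligation (BsaI/T4 ligase, 1 h, 37 °C), PCR amplification and sequencing on an Illumina NextSeq500. Binding signal is the ratio of a hexamer's read frequency for a factor to its frequency for the tag-only sample.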
# ELK1 = target: T2, ELK1 (Homo sapiens, UniProt P19419 1-428); settings: protein: recombinant; tags: N-terminal GST; dsDNA, one strand shown
# T2 sequence: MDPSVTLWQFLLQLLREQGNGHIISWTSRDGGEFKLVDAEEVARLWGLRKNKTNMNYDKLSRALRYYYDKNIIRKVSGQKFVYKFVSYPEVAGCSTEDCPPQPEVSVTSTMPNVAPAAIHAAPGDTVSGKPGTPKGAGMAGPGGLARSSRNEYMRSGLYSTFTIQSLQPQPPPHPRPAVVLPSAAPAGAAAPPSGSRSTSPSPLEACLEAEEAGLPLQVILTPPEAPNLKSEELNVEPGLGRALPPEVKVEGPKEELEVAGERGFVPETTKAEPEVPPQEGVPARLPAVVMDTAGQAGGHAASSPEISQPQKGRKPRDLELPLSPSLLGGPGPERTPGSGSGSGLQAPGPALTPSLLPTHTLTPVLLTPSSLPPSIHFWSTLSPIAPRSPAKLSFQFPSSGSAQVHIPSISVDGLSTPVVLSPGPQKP
# How it was run: as §1
# GABPA = target: T3, GABPA (Homo sapiens, UniProt Q06546 1-454); settings: protein: recombinant; tags: N-terminal GST; dsDNA, one strand shown
# T3 sequence: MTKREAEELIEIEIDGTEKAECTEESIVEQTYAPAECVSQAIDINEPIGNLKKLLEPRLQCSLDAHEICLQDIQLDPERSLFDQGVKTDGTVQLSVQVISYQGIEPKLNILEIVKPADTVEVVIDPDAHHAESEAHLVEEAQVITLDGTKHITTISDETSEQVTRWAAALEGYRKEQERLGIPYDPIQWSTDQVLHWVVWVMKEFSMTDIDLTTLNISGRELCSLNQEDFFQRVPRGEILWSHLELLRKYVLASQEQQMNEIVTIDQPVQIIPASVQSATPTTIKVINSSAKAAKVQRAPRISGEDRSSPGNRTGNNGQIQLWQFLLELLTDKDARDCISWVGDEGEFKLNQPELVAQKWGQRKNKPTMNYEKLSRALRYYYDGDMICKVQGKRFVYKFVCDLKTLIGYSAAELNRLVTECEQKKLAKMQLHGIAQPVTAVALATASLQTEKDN
# How it was run: as §1
# ERG = target: T4, ERG (Homo sapiens, UniProt P11308 1-479); settings: protein: recombinant; tags: N-terminal GST; dsDNA, one strand shown
# T4 sequence: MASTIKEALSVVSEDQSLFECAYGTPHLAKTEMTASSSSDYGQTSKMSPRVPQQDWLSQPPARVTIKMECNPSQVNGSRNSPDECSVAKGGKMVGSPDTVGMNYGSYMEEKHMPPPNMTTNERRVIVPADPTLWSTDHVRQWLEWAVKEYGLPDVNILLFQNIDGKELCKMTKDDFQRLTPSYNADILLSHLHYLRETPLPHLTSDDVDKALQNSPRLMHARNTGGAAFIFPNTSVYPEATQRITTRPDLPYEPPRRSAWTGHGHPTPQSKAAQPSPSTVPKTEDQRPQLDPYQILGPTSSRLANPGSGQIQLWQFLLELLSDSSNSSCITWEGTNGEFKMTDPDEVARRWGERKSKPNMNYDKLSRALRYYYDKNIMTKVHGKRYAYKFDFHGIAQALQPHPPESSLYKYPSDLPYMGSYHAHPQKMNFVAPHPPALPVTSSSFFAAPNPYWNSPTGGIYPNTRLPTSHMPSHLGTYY
# How it was run: as §1
# ELF1 = ELF1 (Homo sapiens, UniProt P32519 1-619); settings: protein: recombinant; tags: N-terminal GST; dsDNA, one strand shown
# How it was run: as §1
# EHF = target: T5, EHF (Homo sapiens, UniProt Q9NZC4 1-300); settings: protein: recombinant; tags: N-terminal GST; dsDNA, one strand shown
# T5 sequence: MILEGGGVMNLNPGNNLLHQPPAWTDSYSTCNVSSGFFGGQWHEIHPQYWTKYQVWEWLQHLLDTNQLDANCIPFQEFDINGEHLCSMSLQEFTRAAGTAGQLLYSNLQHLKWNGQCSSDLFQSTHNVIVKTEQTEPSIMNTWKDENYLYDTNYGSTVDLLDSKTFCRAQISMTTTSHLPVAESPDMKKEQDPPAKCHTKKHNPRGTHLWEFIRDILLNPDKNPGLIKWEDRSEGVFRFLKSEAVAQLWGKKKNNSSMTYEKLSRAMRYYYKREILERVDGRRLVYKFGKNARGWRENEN
# How it was run: as §1
# SPI1 = SPI1 (Homo sapiens, UniProt P17947 1-270); settings: protein: recombinant; tags: N-terminal GST; dsDNA, one strand shown
# How it was run: as §1
# SPIB = SPIB (Homo sapiens, UniProt Q01892 1-262); settings: protein: recombinant; tags: N-terminal GST; dsDNA, one strand shown
# How it was run: as §1
# ELK3 = target: T6, ELK3 (Homo sapiens, UniProt P41970 1-407); settings: protein: recombinant; tags: N-terminal GST; dsDNA, one strand shown
# T6 sequence: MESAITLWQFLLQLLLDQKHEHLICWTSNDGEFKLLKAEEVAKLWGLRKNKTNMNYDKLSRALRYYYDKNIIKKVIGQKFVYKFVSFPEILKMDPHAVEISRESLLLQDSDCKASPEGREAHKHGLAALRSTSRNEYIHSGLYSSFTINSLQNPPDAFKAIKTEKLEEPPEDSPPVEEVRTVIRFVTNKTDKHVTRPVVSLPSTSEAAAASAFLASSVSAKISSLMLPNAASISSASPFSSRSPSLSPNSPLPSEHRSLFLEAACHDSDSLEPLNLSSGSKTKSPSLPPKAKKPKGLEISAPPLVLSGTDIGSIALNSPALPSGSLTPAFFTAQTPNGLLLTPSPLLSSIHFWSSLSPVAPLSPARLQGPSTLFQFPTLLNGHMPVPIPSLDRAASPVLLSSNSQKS
# How it was run: as §1
# FEV = target: T7, FEV (Homo sapiens, UniProt Q99581 1-238); settings: protein: recombinant; tags: N-terminal GST; dsDNA, one strand shown
# T7 sequence: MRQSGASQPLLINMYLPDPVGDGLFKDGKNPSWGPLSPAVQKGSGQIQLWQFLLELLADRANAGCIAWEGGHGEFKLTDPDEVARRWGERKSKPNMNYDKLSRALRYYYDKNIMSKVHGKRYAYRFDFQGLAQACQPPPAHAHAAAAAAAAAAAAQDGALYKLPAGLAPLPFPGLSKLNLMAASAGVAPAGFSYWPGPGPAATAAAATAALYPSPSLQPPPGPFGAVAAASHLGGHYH
# How it was run: as §1
# ETV5 = ETV5 (Homo sapiens, UniProt P41161 1-510); settings: protein: recombinant; tags: N-terminal GST; dsDNA, one strand shown
# How it was run: as §1
# HSF1 = HSF1 (Homo sapiens, UniProt Q00613 1-529); settings: protein: recombinant; tags: N-terminal GST; chain copies: 3; dsDNA, one strand shown
# How it was run: as §1
# SPIC = target: T8, SPIC (Homo sapiens, UniProt Q8N5J4 1-248); settings: protein: recombinant; tags: N-terminal GST; dsDNA, one strand shown
# T8 sequence: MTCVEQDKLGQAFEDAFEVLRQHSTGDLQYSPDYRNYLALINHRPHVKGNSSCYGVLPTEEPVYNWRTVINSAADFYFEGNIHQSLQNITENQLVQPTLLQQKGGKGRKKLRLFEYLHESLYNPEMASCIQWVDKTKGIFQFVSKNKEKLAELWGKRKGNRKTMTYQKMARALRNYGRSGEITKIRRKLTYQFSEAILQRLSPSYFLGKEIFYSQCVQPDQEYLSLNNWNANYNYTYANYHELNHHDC
# How it was run: as §1
# ELF4 = ELF4 (Homo sapiens, UniProt Q99607 1-663); settings: protein: recombinant; tags: N-terminal GST; dsDNA, one strand shown
# How it was run: as §1
# ELK4 = target: T9, ELK4 (Homo sapiens, UniProt P28324-2 1-405); settings: protein: recombinant; tags: N-terminal GST; dsDNA, one strand shown
# T9 sequence: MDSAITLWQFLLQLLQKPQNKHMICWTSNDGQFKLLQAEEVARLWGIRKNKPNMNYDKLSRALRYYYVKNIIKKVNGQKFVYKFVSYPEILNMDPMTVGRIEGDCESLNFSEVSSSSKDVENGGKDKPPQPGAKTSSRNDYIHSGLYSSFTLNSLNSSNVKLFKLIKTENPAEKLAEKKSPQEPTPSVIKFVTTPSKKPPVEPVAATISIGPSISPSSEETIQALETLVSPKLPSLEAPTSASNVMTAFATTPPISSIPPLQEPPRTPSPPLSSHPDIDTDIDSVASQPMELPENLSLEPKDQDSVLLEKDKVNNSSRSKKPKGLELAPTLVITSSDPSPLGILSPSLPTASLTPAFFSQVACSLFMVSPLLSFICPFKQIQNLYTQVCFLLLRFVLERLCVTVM
# How it was run: as §1
# ETV2 = target: T10, ETV2 (Homo sapiens, UniProt O00321 1-342); settings: protein: recombinant; tags: N-terminal GST; dsDNA, one strand shown
# T10 sequence: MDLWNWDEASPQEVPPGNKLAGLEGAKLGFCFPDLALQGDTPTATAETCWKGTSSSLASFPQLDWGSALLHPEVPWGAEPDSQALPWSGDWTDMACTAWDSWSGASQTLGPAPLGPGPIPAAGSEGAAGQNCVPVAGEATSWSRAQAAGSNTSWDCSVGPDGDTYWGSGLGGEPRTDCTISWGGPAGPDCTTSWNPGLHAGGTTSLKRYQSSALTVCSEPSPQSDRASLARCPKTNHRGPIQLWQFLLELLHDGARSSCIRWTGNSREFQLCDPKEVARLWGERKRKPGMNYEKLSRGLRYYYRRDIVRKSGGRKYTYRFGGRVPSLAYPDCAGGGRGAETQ
# How it was run: as §1
# ELF3 = target: T11, ELF3 (Homo sapiens, UniProt P78545 1-371); settings: protein: recombinant; tags: N-terminal GST; dsDNA, one strand shown
# T11 sequence: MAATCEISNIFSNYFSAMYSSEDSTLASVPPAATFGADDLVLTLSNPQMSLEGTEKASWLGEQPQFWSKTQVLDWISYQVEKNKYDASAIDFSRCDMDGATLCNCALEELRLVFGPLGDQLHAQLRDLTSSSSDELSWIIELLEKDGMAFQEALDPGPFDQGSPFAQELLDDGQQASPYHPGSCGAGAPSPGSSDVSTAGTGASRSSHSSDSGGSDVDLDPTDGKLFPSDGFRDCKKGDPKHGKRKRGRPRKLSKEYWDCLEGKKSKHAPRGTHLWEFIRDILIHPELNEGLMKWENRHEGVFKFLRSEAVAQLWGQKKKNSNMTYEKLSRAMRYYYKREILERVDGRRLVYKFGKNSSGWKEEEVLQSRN
# How it was run: as §1
# CRX = CRX (Homo sapiens, UniProt O43186 1-299); settings: protein: recombinant; tags: N-terminal GST; dsDNA, one strand shown
# How it was run: as §1
# ETV1 = ETV1 (Homo sapiens, UniProt P50549 1-477); settings: protein: recombinant; tags: N-terminal GST; dsDNA, one strand shown
# How it was run: as §1
# Sequence of HSF1 (Q00613 whole entry): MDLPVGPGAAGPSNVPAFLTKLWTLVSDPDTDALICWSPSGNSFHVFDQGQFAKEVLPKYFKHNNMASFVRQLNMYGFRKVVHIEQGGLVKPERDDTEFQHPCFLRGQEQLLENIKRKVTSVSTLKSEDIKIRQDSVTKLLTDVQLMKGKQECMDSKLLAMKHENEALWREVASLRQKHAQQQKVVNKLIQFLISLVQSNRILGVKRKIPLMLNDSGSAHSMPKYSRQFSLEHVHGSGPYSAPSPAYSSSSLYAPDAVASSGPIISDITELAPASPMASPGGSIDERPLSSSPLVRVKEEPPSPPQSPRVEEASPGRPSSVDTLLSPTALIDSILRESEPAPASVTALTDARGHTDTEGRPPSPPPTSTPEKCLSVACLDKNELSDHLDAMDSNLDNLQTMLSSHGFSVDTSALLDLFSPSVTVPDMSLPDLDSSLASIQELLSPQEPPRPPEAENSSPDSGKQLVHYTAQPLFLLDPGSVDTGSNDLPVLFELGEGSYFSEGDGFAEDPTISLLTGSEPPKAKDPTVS
# Sequence of ETV5 (P41161 whole entry): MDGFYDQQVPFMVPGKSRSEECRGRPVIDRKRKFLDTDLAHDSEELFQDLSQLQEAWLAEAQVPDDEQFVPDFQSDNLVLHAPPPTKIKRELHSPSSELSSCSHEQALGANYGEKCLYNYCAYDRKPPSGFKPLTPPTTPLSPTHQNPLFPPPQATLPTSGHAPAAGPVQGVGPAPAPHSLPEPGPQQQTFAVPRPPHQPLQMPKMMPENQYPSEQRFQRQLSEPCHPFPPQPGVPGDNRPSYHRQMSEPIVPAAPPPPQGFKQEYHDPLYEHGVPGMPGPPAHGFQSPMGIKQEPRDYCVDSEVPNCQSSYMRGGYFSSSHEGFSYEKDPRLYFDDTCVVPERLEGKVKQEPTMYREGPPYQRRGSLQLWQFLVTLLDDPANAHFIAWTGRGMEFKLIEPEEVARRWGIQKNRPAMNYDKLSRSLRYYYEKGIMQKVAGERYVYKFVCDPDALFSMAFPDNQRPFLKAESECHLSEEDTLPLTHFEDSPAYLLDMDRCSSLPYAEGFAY
# Sequence of CRX (O43186 whole entry): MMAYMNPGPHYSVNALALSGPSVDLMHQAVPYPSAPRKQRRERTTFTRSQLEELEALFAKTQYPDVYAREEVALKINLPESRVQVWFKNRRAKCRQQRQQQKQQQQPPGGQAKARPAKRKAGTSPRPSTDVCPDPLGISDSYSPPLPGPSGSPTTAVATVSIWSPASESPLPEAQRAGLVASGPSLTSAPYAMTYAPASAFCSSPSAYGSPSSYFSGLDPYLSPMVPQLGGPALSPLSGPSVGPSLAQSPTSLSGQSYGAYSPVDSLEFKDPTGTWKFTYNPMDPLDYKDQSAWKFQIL
# Sequence of ELF4 (Q99607 whole entry): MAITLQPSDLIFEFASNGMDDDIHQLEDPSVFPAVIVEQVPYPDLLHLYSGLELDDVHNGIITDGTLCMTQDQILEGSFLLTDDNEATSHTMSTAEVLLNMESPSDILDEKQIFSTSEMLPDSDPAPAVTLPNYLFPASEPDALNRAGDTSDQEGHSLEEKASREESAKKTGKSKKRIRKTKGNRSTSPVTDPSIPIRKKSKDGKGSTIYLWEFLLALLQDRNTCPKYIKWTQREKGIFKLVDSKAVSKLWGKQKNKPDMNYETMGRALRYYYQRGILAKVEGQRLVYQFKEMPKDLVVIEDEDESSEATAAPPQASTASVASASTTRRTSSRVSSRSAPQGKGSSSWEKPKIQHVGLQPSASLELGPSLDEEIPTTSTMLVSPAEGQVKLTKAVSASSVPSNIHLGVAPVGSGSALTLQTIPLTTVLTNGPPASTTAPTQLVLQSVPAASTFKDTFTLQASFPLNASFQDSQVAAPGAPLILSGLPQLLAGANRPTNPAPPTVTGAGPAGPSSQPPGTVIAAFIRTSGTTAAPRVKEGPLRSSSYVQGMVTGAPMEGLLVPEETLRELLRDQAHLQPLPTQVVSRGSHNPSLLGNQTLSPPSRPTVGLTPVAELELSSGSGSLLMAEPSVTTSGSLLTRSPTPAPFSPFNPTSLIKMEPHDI
# Sequence of SPIB (Q01892 whole entry): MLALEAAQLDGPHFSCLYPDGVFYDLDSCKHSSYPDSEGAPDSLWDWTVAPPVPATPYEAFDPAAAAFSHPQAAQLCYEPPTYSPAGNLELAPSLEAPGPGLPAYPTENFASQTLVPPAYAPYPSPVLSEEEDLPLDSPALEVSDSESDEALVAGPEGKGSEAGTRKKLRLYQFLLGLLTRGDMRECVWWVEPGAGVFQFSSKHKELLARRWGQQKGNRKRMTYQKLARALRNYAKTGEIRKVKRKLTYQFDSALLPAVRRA
# Sequence of ELF1 (P32519 whole entry): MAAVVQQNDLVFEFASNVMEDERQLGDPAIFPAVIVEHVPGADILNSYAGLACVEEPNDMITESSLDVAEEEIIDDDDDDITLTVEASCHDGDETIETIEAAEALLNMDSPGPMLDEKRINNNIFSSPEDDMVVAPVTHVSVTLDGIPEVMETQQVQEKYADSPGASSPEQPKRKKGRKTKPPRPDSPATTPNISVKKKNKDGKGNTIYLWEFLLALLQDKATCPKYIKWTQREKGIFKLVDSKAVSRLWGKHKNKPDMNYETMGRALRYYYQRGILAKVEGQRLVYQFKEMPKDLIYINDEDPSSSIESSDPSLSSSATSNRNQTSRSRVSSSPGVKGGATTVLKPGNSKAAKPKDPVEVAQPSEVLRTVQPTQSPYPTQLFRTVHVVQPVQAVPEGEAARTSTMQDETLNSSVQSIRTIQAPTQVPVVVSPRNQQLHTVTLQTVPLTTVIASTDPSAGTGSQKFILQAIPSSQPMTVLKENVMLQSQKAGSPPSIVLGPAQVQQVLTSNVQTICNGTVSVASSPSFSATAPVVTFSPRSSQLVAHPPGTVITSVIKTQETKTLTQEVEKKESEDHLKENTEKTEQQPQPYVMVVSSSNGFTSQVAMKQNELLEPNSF
# Sequence of ETV1 (P50549 whole entry): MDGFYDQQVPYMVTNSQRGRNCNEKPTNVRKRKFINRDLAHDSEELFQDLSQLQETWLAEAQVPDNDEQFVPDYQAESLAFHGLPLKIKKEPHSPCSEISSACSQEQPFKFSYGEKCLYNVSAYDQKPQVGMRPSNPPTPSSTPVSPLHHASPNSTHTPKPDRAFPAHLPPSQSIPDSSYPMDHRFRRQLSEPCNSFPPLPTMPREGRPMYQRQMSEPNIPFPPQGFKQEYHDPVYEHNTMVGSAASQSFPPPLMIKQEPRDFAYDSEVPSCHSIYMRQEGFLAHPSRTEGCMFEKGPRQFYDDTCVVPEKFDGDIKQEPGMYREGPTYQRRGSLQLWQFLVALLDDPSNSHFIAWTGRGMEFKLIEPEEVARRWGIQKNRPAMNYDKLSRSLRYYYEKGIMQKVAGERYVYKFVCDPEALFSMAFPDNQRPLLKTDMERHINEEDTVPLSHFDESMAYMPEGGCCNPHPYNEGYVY
sequence,measurement,setting,value
CCTCCC,binding signal,FLI1,"1.42 fold enrichment (6-mer frequency, TF over GST control)"
same,binding signal,ELK1,"1.43 fold enrichment (6-mer frequency, TF over GST control)"
same,binding signal,GABPA,"1.45 fold enrichment (6-mer frequency, TF over GST control)"
same,binding signal,ERG,"1.47 fold enrichment (6-mer frequency, TF over GST control)"
same,binding signal,ELF1,"1.54 fold enrichment (6-mer frequency, TF over GST control)"
same,binding signal,EHF,"1.57 fold enrichment (6-mer frequency, TF over GST control)"
same,binding signal,SPI1,"1.48 fold enrichment (6-mer frequency, TF over GST control)"
same,binding signal,SPIB,"1.48 fold enrichment (6-mer frequency, TF over GST control)"
same,binding signal,ELK3,"1.45 fold enrichment (6-mer frequency, TF over GST control)"
same,binding signal,FEV,"1.59 fold enrichment (6-mer frequency, TF over GST control)"
same,binding signal,ETV5,"1.55 fold enrichment (6-mer frequency, TF over GST control)"
same,binding signal,HSF1,"1.12 fold enrichment (6-mer frequency, TF over GST control)"
same,binding signal,SPIC,"1.65 fold enrichment (6-mer frequency, TF over GST control)"
same,binding signal,ELF4,"1.66 fold enrichment (6-mer frequency, TF over GST control)"
same,binding signal,ELK4,"1.3 fold enrichment (6-mer frequency, TF over GST control)"
same,binding signal,ETV2,"1.71 fold enrichment (6-mer frequency, TF over GST control)"
same,binding signal,ELF3,"1.36 fold enrichment (6-mer frequency, TF over GST control)"
same,binding signal,CRX,"1.21 fold enrichment (6-mer frequency, TF over GST control)"
same,binding signal,ETV1,"1.36 fold enrichment (6-mer frequency, TF over GST control)"

# — PMC7862700, “An all-to-all approach to the identification of sequence-specific readers for epigenetic DNA modifications on cytosine”
